Assay results from ChEMBL document CHEMBL4513216, “Probing the Open Global Health Chemical Diversity Library for Multistage-Active Starting Points for Next-Generation Antimalarials” (ACS Infect Dis, 2020).
Out of some 69,000 compounds screened, about 8,600 (12%) showed an effect of 50% or more. This excerpt belongs to a sample that is enriched for strong results.

Test system: Plasmodium berghei
Experiment: Screen against P. berghei liver stage (PbLuc), transformed with Luciferase, at 10uM
Type: functional, HepG2
Details: tested at 10 uM

Structure (SMILES)	INHIBITION
CC(Cn1cccn1)NC(=O)N1CCN(Cc2ccncc2)CC1 (stereo not given)	-4.94%
Cc1cc(C(=O)NC(C)Cc2ccc(N(C)C)cc2)n(C)n1 (stereo not given)	44.7%
Cc1nc(C)c(C(=O)N2Cc3ccccc3OCC2CN(C)C)o1 (stereo not given)	11.8%
CC(C)c1ncc2c(n1)CN(Cc1nc3c(F)cccc3[nH]1)CC2	36.6%
CC(C)CNC(=O)[C@H]1C[C@H]2CN(C(=O)NCCc3ccccc3)C[C@@H]1O2	20.5%
CN(CCC(C)(C)O)C(=O)C1CCC(=O)N(Cc2ccc(Cl)cc2)C1 (stereo not given)	46.9%
O=C1N(Cc2ccc(F)c(F)c2)CCCC12CCN(C1CCSCC1)C2 (stereo not given)	80.8%
Cc1ccccc1C1(C(=O)NCCN2CCC(C)CC2)CCOCC1	55.1%
CC(Nc1nc2c(cnn2C)c(=O)[nH]1)c1ccc2c(c1)CCCC2 (stereo not given)	51%
CCOc1ccc([C@@H]2N[C@H](c3nccs3)Cc3ccsc32)cc1OC	69.25%
O=C(OC1CCC1)c1ncccc1C(F)(F)F	42.8%
c1cncc(N2CCC3(CCCN(c4ccncc4)C3)CC2)c1	-29%
CCN(C(=O)Nc1nncs1)C(C)c1cccc(OC)c1 (stereo not given)	-5.22%
CSCCC(=O)N1CCN(CC(C)O)CC1 (stereo not given)	68.2%
COCC1c2nnn(C)c2CCN1C(=O)COc1ccccc1OC (stereo not given)	53%
CN1CCN(c2ncc(-c3cnccn3)c([C@H]3CCCO3)n2)CC1	14.7%
COc1c(CNC2CCCOc3ccccc32)c(C(C)C)nn1C (stereo not given)	15.3%
CCOCC1CN(c2ccncn2)Cc2cnn(CC3CC3)c21 (stereo not given)	-8.19%
COCC1CC2(CCN(c3cc(OC)ncn3)CC2)CN1C(C)C (stereo not given)	58.4%
CC(NC(=O)CCS(=O)(=O)C1CCCC1)c1nc(-c2ccccc2)c[nH]1 (stereo not given)	4.81%
CO[C@@H]1CC[C@@H](NS(=O)(=O)c2cn(C)nc2C)[C@H]1O	33.8%
Cc1cc(NC(=O)N2CCCC2C(C)(C)O)c2ncccc2c1 (stereo not given)	35.4%
Cc1ccc(NC(=O)Nc2c(O)c3ccccc3oc2=O)cc1	41.6%
Cc1nn(C)c(N2CCOCC2)c1CNC(C(N)=O)c1ccccc1 (stereo not given)	-32.4%
COc1cc(Cl)ccc1C(=O)NCc1nncn1C	52.3%
COCCC(=O)N1CC[C@@H]2O[C@@H](C)C[C@H]2C1	18.8%
COc1ncccc1NC(=O)N(Cc1ccc(C(N)=O)cc1)C1CC1	-35.7%
CN(C)c1ncc(-c2cc(C(=O)N3CCCC3)n(CC3CC3)c2)cn1	3.58%

Structure (SMILES)	INHIBITION
Cc1ccc2c(c1)CN(C(=O)c1cnc(C)cn1)C(CN(C)C)CO2 (stereo not given)	66.5%
Cc1ccc(S(=O)(=O)Nc2ccc(-n3cccc3C(=O)O)c(C)c2)cc1	56%
Cc1ccccc1C(=O)NCCCN1CCc2ccccc2C1	25.6%
O=C(NCc1cccc(Cl)c1)C1=NOC2(CCNC2)C1 (stereo not given)	21.5%
Cn1nc(COc2cncnc2)c2c1CCN(Cc1ccco1)C2	63.5%
NC(=O)C1CCN(C(=O)NCc2cccnc2OC2CCCC2)C1 (stereo not given)	11.2%
O=C(CC1CCCCC1)N1CCOCC1CO (stereo not given)	-40%
CCS(=O)(=O)N1CC(=O)N(CCCc2ccccc2)CC(O)C1 (stereo not given)	26.8%
CNC(=O)NC(=O)CCN1CCN(c2nccs2)CC1	11.9%
CC(=O)N1CCC2(CC1)c1ncc(-c3cccnc3)n1CCN2C	58.4%
COc1cccc(CC(=O)NCCc2nnc3n2CCCCC3)c1	-11.3%
CC(C)Nc1ncnc2c1CCN(C(=O)CN(C)C)CC2	36.9%
CNC(=O)c1cn[nH]c1C1(C)CCCN(Cc2ccccc2OC)C1 (stereo not given)	72.5%
O=C(NC1CCCC1)N1C[C@H]2CN(c3ccncc3)C[C@@]2(C(=O)O)C1	28.7%
Cc1cc(N(C)C)nc(C2COCCN2Cc2cc(C)on2)n1 (stereo not given)	44.8%
Cc1cnc(-c2nc(C3CCCN(Cc4cccs4)C3)no2)cn1 (stereo not given)	14.975%
Cc1ccc(N2CCO[C@@H]3CN(Cc4cccc(C)n4)CC[C@@H]3C2)nn1	52.3%
CSc1ccccc1NC(=O)c1ccc(N2CCOCC2)nn1	-117%
COc1ncccc1NC(=O)N1CCC(CNC(C)=O)CC1	7.9%
CN(C)S(=O)(=O)N1CCC2(CCCN(Cc3ccc(F)cc3)C2=O)C1 (stereo not given)	36.8%
COC1CN(C(=O)Nc2ccccc2)CCC(=O)N(C)c2ccccc21 (stereo not given)	13.1%
CC(C)c1ccc(OCCC(=O)N2CCCN(C(N)=O)CC2)cc1	-4%
O=C(NC[C@H]1OC[C@@H]2CN(Cc3ccco3)CC[C@@H]21)c1cscn1	-72%
Cc1cccc(N2CCN(C(=O)CCCC(=O)N(C)C)C(C)C2)n1 (stereo not given)	39.3%
CC(C)c1noc(C(C)N2CCN(Cc3noc(C4CC4)n3)CC2)n1 (stereo not given)	27.6%
CCc1noc(CN2CCN(C(=O)N(C)C)CC2)n1	-27.3%
O=C1NC2(CCN(Cc3ccc(F)cc3)CC2)CC1c1ccncc1 (stereo not given)	35.4%
